Reference: the supplement of paper PMC8866396
Where “and” joins values, the source holds several entries; their conditions need not be identical. Identical values can stand only once. ± gives the standard deviation of the averaged measurements.

test system: IL-6-GFP PC-9GR; assay: cell viability (CCK-8 OD) relative to DMSO control (fraction of control); higher = more viable cells; settings: compound concentration: 10 uM; treatment time: 48 h
In short: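 A purchased 510-compound library was screened at a final 10 μM for 48 h against PC-9 and PC-9GR lung cancer cells overexpressing IL-6-GFP via a lentiviral construct, seeded at 3000 cells/well in 96-well plates. GFP imaging was done on a parallel plate set. For viability, CCK-8 absorbance was recorded and each well's optical density was divided by that of the vehicle control well. There were two independent replicates.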

In order of falling cell viability:
1. CC(=O)Nc1ccc(CC(=O)O)cc1 [Actarit]  1.61 ± 0.35
2. CC(=O)OCC1OC(n2ccc(=O)[nH]c2=O)C(OC(C)=O)C1OC(C)=O (centres undefined) [uridine triacetate]  1.59 ± 0.3
3. CCCCC(CC)CN1CN(CC(CC)CCCC)CC(C)(N)C1 (centres undefined) [Hexetidine]  1.58 ± 0.49
4. COc1cc(C2Oc3ccc(C4Oc5cc(O)cc(O)c5C(=O)C4O)cc3OC2CO)ccc1O (centres undefined) [Silymarin]  1.53 ± 0.29
5. COc1ccc2cc(C(C)C(=O)O)ccc2c1 (centres undefined) [Naproxen]  1.5 ± 0.37
6. CC1=C(/C=C/C(C)=C/C=C/C(C)=C/C(=O)O)C(C)(C)CCC1 [Tretinoin]  1.45 ± 0.45
7. O=C(O)c1cc(N=Nc2ccc(S(=O)(=O)Nc3ccccn3)cc2)ccc1O [Sulfasalazine]  1.41 ± 0.088
8. O=C(O)Cc1ccccc1Nc1c(Cl)cccc1Cl.OCCN1CCCC1 [Diclofenac Epolamine]  1.34 ± 0.62
9. O=c1ccc2ccc(O)c(O)c2o1 [Daphnetin]  1.303 ± 0.0056
10. Cc1nnc(C(C)C)n1C1CC2CCC(C1)N2CCC(NC(=O)C1CCC(F)(F)CC1)c1ccccc1 (centres undefined) [Maraviroc]  1.3 ± 0.033
11. O=C(O)COC(=O)Cc1ccccc1Nc1c(Cl)cccc1Cl [Aceclofenac]  1.29 ± 0.4
12. CN(C)C(=O)c1cc2cnc(Nc3ccc(N4CCNCC4)cn3)nc2n1C1CCCC1 [Ribociclib (LEE011)]  1.29 ± 0.4
13. O=C1Nc2ccccc2/C1=C1\Nc2ccccc2C1=O [Indirubin]  1.28 ± 0.29
14. COc1ccc2c(c1)nc(S(=O)Cc1ncc(C)c(OC)c1C)[n]2[Na] (centres undefined) [Esomeprazole sodium]  1.26 ± 0.2
15. CN(C)c1nc(N(C)C)nc(N(C)C)n1 [Altretamine]  1.25 ± 0.047
16. CC12CCC(CC1=O)C2(C)C (centres undefined) [Camphor]  1.24 ± 0.3
17. O=S(=O)([O-])CCS.[Na+] [Mesna]  1.23 ± 0.2
18. COC(=O)c1cc(OC)c2c(c1-c1c(C(=O)OC)cc(OC)c3c1OCO3)OCO2 [Bifendate]  1.19 ± 0.22
19. Cn1nnc2c(C(N)=O)ncn2c1=O [Temozolomide]  1.18 ± 0.04
20. COC1=C(OC)C(=O)C(CCCCCCCCCCO)=C(C)C1=O [Idebenone]  1.12 ± 0.088
21. O=C(c1cc(Cc2n[nH]c(=O)c3ccccc23)ccc1F)N1CCN(C(=O)C2CC2)CC1  1.09 ± 0.081
22. Cl.Cl.O=C(O)COCCN1CCN(C(c2ccccc2)c2ccc(Cl)cc2)CC1 (centres undefined) [Cetirizine DiHCl]  1.08 ± 0.0043
23. CS(=O)(=O)c1ccc(C(=O)Nc2ccc(Cl)c(-c3ccccn3)c2)c(Cl)c1 [Vismodegib (GDC-0449)]  1.05 ± 0.072
24. CC(C)c1nc(CN(C)C(=O)NC(CCN2CCOCC2)C(=O)NC(CCC(Cc2ccccc2)NC(=O)OCc2cncs2)Cc2ccccc2)cs1 (centres undefined) [Cobicistat (GS-9350)]  0.989 ± 0.11
25. CN(C)C(=O)COC(=O)Cc1ccc(OC(=O)c2ccc(NC(=N)N)cc2)cc1.CS(=O)(=O)O [Camostat Mesilate]  0.986 ± 0.098
26. COC1CC2CCC(C)C(O)(O2)C(=O)C(=O)N2CCCCC2C(=O)OC(C(C)CC2CCC(OCCO)C(OC)C2)CC(=O)C(C)/C=C(\C)C(O)C(OC)C(=O)C(C)CC(C)/C=C/C=C/C=C/1C (centres undefined) [Everolimus (RAD001)]  0.985 ± 0.068
27. NC(CO)(CO)CO [Trometamol]  0.932 ± 0.18
28. CC(=O)c1c(C)c2cnc(Nc3ccc(N4CCNCC4)cn3)nc2n(C2CCCC2)c1=O.O=S(=O)(O)CCO  0.918 ± 0.1
29. O=c1cc[nH]c(=O)[nH]1 [Uracil]  0.909 ± 0.021
30. CC1CC2C3CC(F)C4=CC(=O)C=CC4(C)C3(F)C(O)CC2(C)C1(O)C(=O)CO (centres undefined) [Diflorasone]  0.825 ± 0.11
31. OCC1OC(c2ccc(F)c(Cc3cc4ccccc4s3)c2)C(O)C(O)C1O (centres undefined) [Ipragliflozin (ASP1941)]  0.779 ± 0.068
32. Cc1ccc(S(=O)(=O)O)cc1.NC(=O)c1cccc2cn(-c3ccc(C4CCCNC4)cc3)nc12 (centres undefined) [Niraparib (MK-4827) tosylate]  0.764 ± 0.096
33. CN1CCC(=C2c3ccccc3CCn3c(C=O)cnc32)CC1 [Alcaftadine]  0.751 ± 0.18
34. CN(C)C/C=C/C(=O)Nc1cc2c(Nc3ccc(F)c(Cl)c3)ncnc2cc1OC1CCOC1 (centres undefined) [Afatinib (BIBW2992)]  0.542 ± 0.058
35. CCC1(O)CC2CN(CCc3c([nH]c4ccccc34)C(C(=O)OC)(c3cc4c(cc3OC)N(C)C3C(O)(C(=O)OC)C(OC(C)=O)C5(CC)C=CCN6CCC43C65)C2)C1.O=S(=O)(O)O (centres undefined) [Vinblastine sulfate]  0.475 ± 0.069
36. CC1=C(/C=C/C(C)=C/C=C/C(C)=C/C(=O)Nc2ccc(O)cc2)C(C)(C)CCC1 [Fenretinide]  0.47 ± 0.12
37. C=CC1=C(C)c2cc3nc(cc4[nH]c(cc5[nH]c(cc1n2)c(C)c5C=C)c(C)c4CCC(=O)O)C(CCC(=O)O)=C3C [Protoporphyrin IX]  0.345 ± 0.26
38. COc1cccc2c1C(=O)c1c(O)c3c(c(O)c1C2=O)CC(O)(C(=O)CO)CC3OC1CC(N)C(OC2CCCCO2)C(C)O1 (centres undefined) [Pirarubicin]  0.33 ± 0.12

In the case of `N#CCC(C1CCCC1)n1cc(-c2ncnc3[nH]ccc23)cn1` (centres undefined), the cell viability is reported as 1.08 and 1.17.
